Structures are written as SMILES. Unmarked numbers belong to inactive results. Calls come from the whole dose curve; as a rule, active = well fitted curve in the direction sought with a large enough effect; inconclusive = small, poorly fitted or top-dose-only effect, or another doubt; inactive = no such curve, though single readings can be large or run the other way.

The results in this text go back to PubChem BioAssay (NCATS).

The target in this assay is Guanine nucleotide-binding protein G(i) subunit alpha-1 (Homo sapiens) (UniProt P63096). As to the kind of experiment: qHTS Assay for Inhibitors of RGS12 GoLoco Motif Activity (Green Fluorophore) (AID 879).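 Note: 0% = labeled peptide with Gαi1 and full inhibition = labeled peptide alone without protein; negative values mean loss of peptide binding seen as reduced polarization.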 To be noted: Galphai1/FITC-RGS12 GoLoco peptide, fluorescence polarization; series mostly up to 57.1 µM; activity, negative = inhibition: at the top concentration. An excerpt: Assay Overview: NIH Molecular Libraries Screening Centers Network [MLSCN] NIH Chemical Genomics Center [NCGC] MLSCN Grant: NS053754-01 Assay Provider: Siderovski, David P, University of North Carolina at Chapel Hill G-protein-coupled receptors (GPCRs) are major targets for drug discovery. The regulator of G-protein signaling (RGS)-protein family has important roles in GPCR signal transduction. RGS proteins contain a conserved RGS-box, which is often accompanied by other signaling regulatory elements. RGS proteins accelerate the deactivation of G proteins to reduce GPCR signaling; however, some also have an effector function and transmit signals. Combining GPCR agonists with RGS inhibitors should potentiate responses, and could markedly increase the agonist's regional specificity. The diversity of RGS proteins with highly localized and dynamically regulated distributions in brain makes them attractive targets for pharmacotherapy of central nervous system disorders. […] A complex of Gai1 and fluorescently labeled G-alpha-binding peptide (the "GoLoco motif") derived from RGS12 is incubated with library members. Inhibitors of the binding are detected by a decrease in the fluorescence polarization (FP) of the fluorophore. Protein was supplied by Prof. David Siderovski, University of North Carolina at Chapel Hill.
Sequence of Guanine nucleotide-binding protein G(i) subunit alpha-1 (Homo sapiens) (P63096 whole entry, looked up): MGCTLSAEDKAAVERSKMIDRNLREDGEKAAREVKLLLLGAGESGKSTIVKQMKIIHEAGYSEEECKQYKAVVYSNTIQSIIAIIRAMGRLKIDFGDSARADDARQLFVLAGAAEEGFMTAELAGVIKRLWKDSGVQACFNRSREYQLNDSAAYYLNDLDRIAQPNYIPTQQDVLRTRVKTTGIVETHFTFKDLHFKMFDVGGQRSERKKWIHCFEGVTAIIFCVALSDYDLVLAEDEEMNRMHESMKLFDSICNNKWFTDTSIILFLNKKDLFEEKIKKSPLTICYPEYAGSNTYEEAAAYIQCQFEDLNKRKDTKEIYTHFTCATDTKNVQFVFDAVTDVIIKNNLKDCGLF
Assay Protocol: Reagents/Controls: Assay Buffer: 10 mM Tris-HCl, 150 mM NaCl, 0.1 mM GDP (prepared fresh), and 0.05% NP40 at pH 7.5. […] 10 nM FITC labeled peptide/50 nM protein in columns 1, 2, 5 - 48. Titration of unlabeled peptide control ([H][…][NH2], custom synthesized and HPLC-purified by Tufts University Core Facility) from 10 mM, then 1:2 dilution, 16-point in duplicate, pin-transferred to column 2, rows 1 to 32. Column 1 is neutral. FITC-labeled RGS12-GoLoco peptide was custom-synthesized and HPLC-purified by Michael Berne of Tufts University Assay Steps. Four uL of reagents were dispensed to 1536-well Greiner black solid-bottom plates. Compounds and controls (23 nL) were transferred via Kalypsys PinTool. The plates were incubated for 10 min at room temperature, and then read on ViewLux (Perkin-Elmer) High-throughput CCD imager using FITC polarization filter sets for the fluorescein-labeled decapeptide probe.During dispense, reagent bottles were kept submerged into 4 deg C water bath and all liquid lines were covered with aluminum foil to minimize probe and protein degradation. All screening operations were performed on a Kalypsys robotic system (Kalypsys, Inc., San Diego, CA) containing one RX-130 and two RX-90 anthropomorphic robotic arms.
For orientation: qHTS replaces the single test concentration by a dilution series.
Regarding `NS(=O)(=O)c1cc2c(cc1Cl)N[C@@H]([C@@H]1C[C@@H]3C=C[C@H]1C3)NS2(=O)=O`, the “activity, negative = inhibition” value is -4.06%.
Next, `CCCCOc1cc(C[C@@H]2CNC(=O)N2)ccc1OC`: -13.1%; `CO[C@]1(C2=NCCN2)COc2ccccc2O1`: -7.16%.
The figure for `Oc1cc2c(cc1O)[C@H](c1ccccc1)CNCC2` is -21.9%.
Next, `O=C(OCCN1CCCCC1)c1c[nH]c2ccccc12`: -12.9%; `COCCOC(=O)C1=C(C)NC(C)=C(C(=O)OC(C)C)[C@@H]1c1cccc([N+](=O)[O-])c1`: -5.53%.
As for `N[C@H](C(=O)O)[C@@H]1C[C@@H]1C(=O)O`, the “activity, negative = inhibition” value is -18.8%.
Consider `COc1ccc(CCN(C)CCC[C@@](C#N)(c2ccc(OC)c(OC)c2)C(C)C)cc1OC`, for which the “activity, negative = inhibition” value was -5.17%.
Next, `COc1ccccc1NC(=O)Nc1nc(-c2cccnc2)nc2ccccc12`: -5.95%; `COc1[nH]c2ccc(F)cc2c1C(=O)OCC1CCN(CCNS(C)(=O)=O)CC1`: -5.82%.
Next, `C[C@H](N=C(NC#N)Nc1ccncc1)C(C)(C)C`: -10.9%; `CC(N)=NCCC[C@H](N)C(=O)O`: -3.04%.
Next, `C[C@@H]1CCN=C(N)S1`: -27.4%.
In the case of `CC#C[C@]1(O)CC[C@H]2[C@@H]3CCC4=CC(=O)CCC4=C3[C@H](c3ccc(N(C)C)cc3)C[C@@]21C`, the “activity, negative = inhibition” value was -10.3%.
The figure for `COC(=O)c1c(-c2cc(OC)c(OC)c(OC)c2)c2ccnc(OCc3ncccn3)c2c(=O)n1Cc1ccnc(C)c1` is 0.645%; for `N[C@H](CCC(=O)N[C@H](CSN=O)C(=O)NCC(=O)O)C(=O)O` it is -16.9%.
Consider `NC[C@](O)(CS(=O)(=O)O)c1ccc(Cl)cc1`, for which the “activity, negative = inhibition” value is -13.8%.
For the compound `CC[C@H](C)C(=O)O[C@H]1CCC=C2C=C[C@H](C)[C@H](CC[C@@H]3C[C@H](O)CC(=O)O3)[C@H]21`, the “activity, negative = inhibition” value was -19%.
Next, `CN(C)CCCCSC(=N)N`: -2.35%; `CCCCCCCCCCCCCCCC(=O)O[C@H](CC(=O)O)C[N+](C)(C)C`: -6.46%; `CCOC(=O)C1=C(C)NC(C)=C(C(=O)OC)[C@H]1c1cccc([N+](=O)[O-])c1`: -2.77%.
With `O=Nc1c(-c2c(O)[nH]c3ccccc23)[nH]c2ccccc12`, the “activity, negative = inhibition” value is 2.96%.
Next, `CN(C)c1ccc(/C=C2/C(=O)Nc3ccccc32)cc1`: 33.7%; `C1CCC(N=C(NC23CC4CC(CC(C4)C2)C3)N2CCOCC2)CC1`: -17.9%.
Next, `COc1cc2nc(N3CCN(C(=O)[C@H]4CCCO4)CC3)nc(N)c2cc1OC`: -0.925%.
The figure for `S=C(Nc1ccccc1)Nc1nccs1` is -16.6%; for `CC(N)=NCCCC[C@H](N)C(=O)O` it is -3.38%.
On to `O=C(Nc1cc(C(=O)Nc2ccc(S(=O)(=O)O)cc2S(=O)(=O)O)cc(C(=O)Nc2ccc(S(=O)(=O)O)cc2S(=O)(=O)O)c1)Nc1cc(C(=O)Nc2ccc(S(=O)(=O)O)cc2S(=O)(=O)O)cc(C(=O)Nc2ccc(S(=O)(=O)O)cc2S(=O)(=O)O)c1`, for which the “activity, negative = inhibition” value is -26.5%.
The figure for `CC[C@H](C)N(C)C(=O)c1cc2ccccc2c(-c2ccccc2Cl)n1` is -11.9%; for `NCCCCCCNS(=O)(=O)c1cccc2c(Cl)cccc12` it is -22.3%; for `N[C@@H](CO)C(=O)O` it is -16.5%.
As to `C[C@]12CC3CC(N)(C1)C[C@@](C)(C3)C2`, the “activity, negative = inhibition” value is 8.97%.
The figure for `O=C(O)[C@H]1CCCNC1` is 13.2%.
The figure for `CN1CCN2c3ccccc3Cc3ccccc3[C@@H]2C1` is -15.1%; for `NCCNS(=O)(=O)c1cccc2cnccc12` it is 8.34%; for `CCCn1c(=O)c2[nH]c(-c3ccc(OCC(=O)Nc4ccc(C#N)cc4)cc3)nc2n(CCC)c1=O` it is 0.0825%.
Next, `CN(C)C/C=C(\c1ccc(Br)cc1)c1cccnc1`: -11.6%; `CC(C)NC[C@@H](O)COc1ccc(CCOCC2CC2)cc1`: -3.79%.
Take `COC(=O)C1=C(C)NC(C)=C([N+](=O)[O-])[C@H]1c1ccccc1C(F)(F)F`: the “activity, negative = inhibition” value was -19.3%.
Turning to `C[C@@](N)(C(=O)O)c1ccc(C(=O)O)cc1`, the “activity, negative = inhibition” value was -10.5%.
